Source: the supplement of paper PMC4723716
± gives the uncertainty stated by the source. Over roughly 9,900 compounds, “viability index relative to DMSO control” has its median near 1; the lowest 2% begin near 0.85. For the sample, the lowest values were picked, then their nearest neighbours and some compounds at random.

System: Plasmodium falciparum NF54 stage V gametocytes
Test: viability index relative to DMSO control (fraction); higher = less gametocyte killing
Conditions: 2.5 µM, incubation time: 72 h
Description: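 Broad DOS informer set and blood-stage-active DOS compounds screened in duplicate at 2.5 µM against P. falciparum NF54 stage V gametocytes with the serum-free one-step SaLSSA (1536-well): 72 h at 37 °C under low oxygen, then saponin lysis and MitoTracker Red CMXRos staining, with high-content imaging. Viability index = viable-object count divided by the plate mean of DMSO wells (0 = killed, about 1 = inactive).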

[1] = library set: Broad Institute DOS
[2] = library set: Broad Institute Blood Stage

Compound | viability index [1] | viability index [2]
COc1ccc2c3c([nH]c2c1)[C@H](CO)N(C[C@]31CCN(CC1)C(=O)Cc1cccnc1)S(=O)(=O)c1ccc(C)cc1 | 0.75 ± 0.079 | 
C[C@H](CO)N1C[C@H](C)[C@H](CN(C)C(=O)Nc2cccc(C(F)(F)F)c2)OCc2cn(nn2)CCCC1=O | 1.01 ± 0.036 | 
O=C(N[C@@H]1C=C[C@@H](CC(=O)N2CCN(c3ccccc3)CC2)O[C@@H]1CO)c1ccccc1 | 1.11 ± 0.12 | 
CCCNC(=O)N1[C@H](C#N)[C@H](c2ccc(C#Cc3ccc(F)cc3)cc2)[C@@H]1CO |  | 0.844 ± 0.021
COc1ccc2c3c([C@@H](CO)N(C[C@]33CN(C3)C(=O)c3ccccc3F)C(=O)Nc3ccccc3F)n(C)c2c1 | 0.97 ± 0.053 | 
O=C(Nc1ccccc1)N1C[C@@H]2N[C@H](C1)[C@@H]2c1ccc(-c2ccccc2F)cc1 | 1.03 ± 0.08 | 
C[C@@H]1CCCCO[C@H](CN(C)Cc2ccc(Cl)c(Cl)c2)[C@@H](C)CN([C@H](C)CO)C(=O)c2cc(NC(=O)c3ccncc3)ccc2O1 | 1.05 ± 0.047 | 
COc1ccc2c3c([nH]c2c1)[C@H](CO)N(Cc1ccc(Cl)cc1)C[C@]31CN(C1)S(C)(=O)=O | 0.931 ± 0.066 | 
C[C@H]1CN([C@@H](C)CO)C(=O)Cc2cc(N(C)C)ccc2O[C@@H]1CN(C)C(=O)NC1CCCCC1 | 0.883 ± 0.058 | 
CN(C)CC(=O)N1C[C@@H]2N[C@H](C1)[C@@H]2c1ccc(C2=CCCCC2)cc1 | 0.898 ± 0.013 | 
Cc1cccc(-c2ccc([C@H]3[C@@H]4CN(Cc5cccc(F)c5)C[C@H]3N4)cc2)c1 | 1.053 ± 0.0043 | 
Cc1ccc(S(=O)(=O)Nc2ccc3c(c2)C(=O)N([C@@H](C)CO)C[C@@H](C)[C@@H](CN(C)Cc2ccc(C(F)(F)F)cc2)O3)cc1 | 1.04 ± 0.07 | 
Cc1ccccc1-c1ccc([C@H]2[C@H]3CN(S(C)(=O)=O)CC(=O)N3[C@H]2CO)cc1 | 0.975 ± 0.047 | 
COc1ccc(NC(=O)N(C)C[C@@H]2Oc3ccc(NC(=O)Nc4cccc5ccccc45)cc3CC(=O)N([C@@H](C)CO)C[C@H]2C)cc1 | 1.03 ± 0.033 | 
COc1ccc2c3c([nH]c2c1)[C@@H](CO)N(C[C@]31CCN(C)CC1)S(=O)(=O)c1ccccc1 | 1.04 ± 0.032 | 
CC(C)NC(=O)N1[C@H](C#N)[C@H](c2ccc(C#CC3CCCCC3)cc2)[C@@H]1CO |  | 0.822 ± 0.041
N#Cc1ccc(-c2ccc([C@@H]3[C@@H]4CN(C(=O)c5cccnc5)C[C@H]3N4)cc2)cc1 | 0.81 ± 0.2 | 
CN(C)CC(=O)N1C[C@@H]2N[C@H](C1)[C@@H]2c1ccc(-c2ccccc2F)cc1 | 0.745 ± 0.074 | 
O=C(C[C@@H]1C=C[C@H](NC(=O)Nc2ccccc2F)[C@@H](CO)O1)NCc1ccc(-c2ccccc2)cc1 | 1.11 ± 0.14 | 
O=C1CNC[C@@H]2[C@H](c3ccc(C#CC4CCCCC4)cc3)[C@@H](CO)N12 | 1.06 ± 0.067 | 
N#Cc1cccc(-c2ccc([C@H]3[C@@H]4CN(C(=O)c5ccc6c(c5)OCO6)C[C@H]3N4)cc2)c1 | 1.09 ± 0.072 | 
COc1ccc2c3c([nH]c2c1)[C@@H](CO)N(C[C@]31CCN(CC1)C(=O)Cc1cccnc1)S(=O)(=O)c1ccc(C)cc1 | 0.827 ± 0.019 | 
N#C[C@@H]1[C@@H](c2ccc(-c3cccc(F)c3)cc2)[C@H](CO)N1C(=O)NC1CCCC1 | 0.935 ± 0.064 | 
O=C(C1CC1)N1C[C@@H]2N[C@H](C1)[C@@H]2c1ccc(-c2ccccc2F)cc1 |  | 0.988 ± 0.046

Compound | viability index [1] | viability index [2]
CCc1nc(N2[C@@H](C#N)[C@@H](c3ccccc3-c3ccccc3C)[C@@H]2CO)sc1C | 1.08 ± 0.12 | 
CN(C)CC(=O)N1[C@H](C#N)[C@@H](c2ccc(C#CC3CCCCC3)cc2)[C@H]1CO | 1.05 ± 0.039 | 
COc1ccc2c3c([nH]c2c1)[C@H](CO)N(C[C@]31CN(C1)C(=O)Cc1cccnc1)S(C)(=O)=O | 1.08 ± 0.04 | 
CCc1nc(N2[C@H](C#N)[C@@H](c3ccccc3-c3ccccc3C)[C@@H]2CO)sc1C | 1.07 ± 0.088 | 
O=C(Cc1cccnc1)N1CC(=O)N2[C@@H](CO)[C@H](c3ccc(/C=C/c4ccccc4)cc3)[C@@H]2C1 | 1.015 ± 0.0057 | 
N#Cc1ccc(-c2ccc([C@H]3[C@@H]4CN(C(=O)c5cccnc5)C[C@H]3N4)cc2)cc1 | 1.15 ± 0.046 | 
O=C(c1ccc(F)cc1)N1C[C@@H]2N[C@H](C1)[C@H]2c1ccc(-c2cccnc2)cc1 | 1.08 ± 0.12 | 
CCS(=O)(=O)N1CC[C@@]2(CC1)CN([C@H](CO)c1[nH]c3cc(OC)ccc3c21)S(=O)(=O)c1ccc(C)cc1 | 1 ± 0.046 | 
CCCC(=O)N1C[C@@]2(C1)CN([C@H](CO)c1[nH]c3cc(OC)ccc3c21)S(=O)(=O)c1ccc(C)cc1 | 0.946 ± 0.074 | 
CO[C@@H]1CN(C)C(=O)c2ccc(NS(C)(=O)=O)cc2OC[C@@H](C)N(C(=O)CN(C)C)C[C@H]1C | 0.977 ± 0.055 | 
N#C[C@H]1[C@@H](c2ccc(-c3cccc(F)c3)cc2)[C@H](CO)N1C(=O)NC1CCCC1 | 1.055 ± 0.0015 | 
C[C@@H]1CN([C@@H](C)CO)C(=O)c2cc(NC(=O)Nc3ccccc3)ccc2O[C@H]1CN(C)Cc1ccccc1 | 0.979 ± 0.015 | 
Cc1cccc(-c2ccc([C@@H]3[C@@H]4CN(C(=O)CN(C)C)C[C@H]3N4)cc2)c1 | 0.477 ± 0.045 | 
CN1c2ccc(-c3ccc(F)cc3)cc2[C@@H]2[C@@H](CCN2C(=O)Cc2cccnc2)[C@@H]1CO | 1.09 ± 0.061 | 
CN(C)CC(=O)N1C[C@@H]2N[C@H](C1)[C@H]2c1ccc(-c2ccccc2F)cc1 | 0.832 ± 0.011 | 
Fc1cccc(-c2ccc([C@@H]3[C@@H]4CN(Cc5cncnc5)C[C@H]3N4)cc2)c1 | 1.04 ± 0.06 | 
COc1ccc2c3c([nH]c2c1)[C@@H](CO)N(Cc1ccc(Cl)cc1)C[C@]31CN(C1)S(C)(=O)=O | 0.931 ± 0.095 | 
Cc1noc(C)c1NC(=O)N[C@@H]1C=C[C@@H](CC(=O)Nc2ccc(-c3ccccc3)cc2)O[C@@H]1CO | 0.979 ± 0.1 | 
CCCNC(=O)Nc1ccc2c(c1)OC[C@@H](C)N(C(=O)C1CCOCC1)C[C@H](C)[C@H](OC)CN(C)C2=O | 0.996 ± 0.052 | 
C/C=C/c1ccc([C@@H]2[C@@H](CO)N3C(=O)CN(S(=O)(=O)c4ccccc4)C[C@H]23)cc1 | 1.11 ± 0.026 | 
CN1CCN(C(=O)C[C@H]2CC[C@@H]3[C@H](COC[C@H](O)CN3C(=O)c3ccccc3F)O2)CC1 | 0.986 ± 0.019 | 
O=C(Nc1ccccc1)N1C[C@@H]2N[C@H](C1)[C@H]2c1ccc(-c2ccccc2F)cc1 | 1.1 ± 0.05 | 
N#Cc1ccc(-c2ccc([C@@H]3[C@@H]4CN(C(=O)Nc5ccc6c(c5)OCO6)C[C@H]3N4)cc2)cc1 | 0.56 ± 0.15 | 
CN(C)CC(=O)N1[C@H](C#N)[C@H](c2ccc(C#CC3CCCCC3)cc2)[C@@H]1CO | 0.981 ± 0.11 | 

Compound | viability index [1] | viability index [2]
COCC(=O)Nc1ccc2c(c1)C(=O)N(C)C[C@@H](OC)[C@H](C)CN(CCc1ccccc1)[C@H](C)CO2 | 1.05 ± 0.042 | 
CN(C)C(=O)c1cccc(-c2cccc(-c3nc(C(=O)N4CCCCC4)cc4c3[C@H](CCO)N([S@@](=O)C(C)(C)C)C4)c2)c1 | 1.04 ± 0.0013 | 
CCS(=O)(=O)N1CC[C@@]2(CC1)CN([C@@H](CO)c1[nH]c3cc(OC)ccc3c21)S(=O)(=O)c1ccc(C)cc1 | 0.934 ± 0.052 | 
CCc1nc(N2[C@@H](C#N)[C@H](c3ccccc3-c3ccccc3C)[C@@H]2CO)sc1C | 0.81 ± 0.063 | 
COc1ccc(CN2C[C@]3(CN(C3)S(=O)(=O)c3ccc(C)cc3)c3c([nH]c4cc(OC)ccc34)[C@H]2CO)cc1 | 0.793 ± 0.014 | 
COc1ccc2c3c([nH]c2c1)[C@@H](CO)N(C[C@]31CN(C1)C(=O)Cc1cccnc1)S(C)(=O)=O | 1.06 ± 0.048 | 
O=C(C[C@H]1C=C[C@@H](NC(=O)c2ccncc2)[C@H](CO)O1)NCC1CC1 | 1.029 ± 0.0019 | 
Cc1cccc(-c2ccc([C@@H]3[C@@H]4CN(C(=O)c5ccncc5)C[C@H]3N4)cc2)c1 | 1.09 ± 0.12 | 
N#C[C@@H]1[C@H](c2ccc(-c3cccc(F)c3)cc2)[C@H](CO)N1C(=O)NC1CCCC1 | 0.743 ± 0.059 | 
O=C(C1CCCCC1)N1C[C@@H]2N[C@H](C1)[C@H]2c1ccc(-c2ccccc2F)cc1 | 1.08 ± 0.092 | 
COCC(=O)N1[C@@H]2CN(C)c3ccccc3[C@@H]2[C@@H]1CO | 1.05 ± 0.034 | 
O=C(Cc1ccncc1)N1CC[C@@H]2[C@H]1c1cc(-c3ccccc3F)ccc1N[C@@H]2CO | 1.03 ± 0.046 | 
CCCNC(=O)N1[C@H](CO)[C@H](c2ccc(C#Cc3cccc(F)c3)cc2)[C@@H]1C#N | 1.09 ± 0.027 | 
C[C@@H]1CN([C@H](C)CO)C(=O)c2c(c3ccccc3n2C)-c2ccccc2CO[C@H]1CN(C)C(=O)[C@@H](Cc1ccccc1)N(C)C | 1.14 ± 0.11 | 
CCCC(=O)N1CC[C@@]2(CC1)CN([C@@H](CO)c1[nH]c3cc(OC)ccc3c21)S(=O)(=O)c1ccc(C)cc1 |  | 0.655 ± 0.046
Cc1noc(C)c1S(=O)(=O)Nc1ccc2c(c1)C(=O)N([C@H](C)CO)C[C@@H](C)[C@H](CN(C)Cc1ccc(C(=O)O)cc1)OCCCC[C@@H](C)O2 | 1.07 ± 0.12 | 
N#Cc1cccc(-c2ccc([C@@H]3[C@@H]4CN(C(=O)c5ccc6c(c5)OCO6)C[C@H]3N4)cc2)c1 | 0.896 ± 0.077 | 
N#C[C@H]1[C@@H](c2ccccc2-c2ccccc2F)[C@@H](CO)N1C(=O)c1cccc(F)c1 | 1.16 ± 0.25 | 
CCCNC(=O)N1[C@H](C#N)[C@@H](c2ccc(C#Cc3cccc(F)c3)cc2)[C@@H]1CO | 0.981 ± 0.013 | 
C/C=C/c1ccc([C@H]2[C@@H](CO)N3CCCCN(S(=O)(=O)c4ccc(OC)cc4)C[C@@H]23)cc1 | 0.972 ± 0.078 | 
N#C[C@H]1[C@@H](c2ccccc2-c2cccc(F)c2)[C@H](CO)N1S(=O)(=O)c1cccc(F)c1 | 1.17 ± 0.1 | 
C[C@@H]1CN([C@@H](C)CO)C(=O)c2cc(NS(=O)(=O)c3cn(C)cn3)ccc2O[C@H]1CN(C)S(=O)(=O)c1ccc(F)cc1 | 1.06 ± 0.038 | 
CCCC(=O)N1C[C@@]2(C1)CN([C@@H](CO)c1[nH]c3cc(OC)ccc3c21)S(=O)(=O)c1ccc(C)cc1 | 0.9841 ± 0.0028 | 
Cc1cccc(-c2ccc([C@@H]3[C@@H]4CN(Cc5cccc(F)c5)C[C@H]3N4)cc2)c1 | 0.816 ± 0.064 | 
